Hits are enriched below; roughly 19% of the tested compounds scored in any of these assays.
HT1080-NT tox: kills 2HG-producing HT-1080-NT fibrosarcoma cells; 1.6% of 360,000 active; AID 686970; HT-1080-NT fibrosarcoma viability, CellTiter-Glo ATP luminescence, 48 h; Potency, µM (highest dose often 46.1 µM), without a hit: at the top dose activity, negative = less viability, hits mostly cytotoxic;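 further: NT is the 2HG producing partner of a matched IDH1 knockdown line; potency means the concentration at half of the fitted maximal effect; 0% = DMSO-treated cells and -100% = media-only wells without cells; nearly all actives have a fitted effect of over 55% in size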
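Fibrosarcoma NT cells, 750 per well in 5% FBS RPMI, were exposed to compound for 48 hours. Viability: CellTiter-Glo luminescence.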
HT1080 IDH1KD tx: HT-1080 IDH1 knockdown cell toxicity (counter line); HT-1080 IDH1 knockdown viability, ATP luminescence, 48 h; Potency, µM (series often up to 46.1 µM), for inactives: top-dose activity, negative = toxicity, most hits filed as cytotoxic; 2% of 360,000 active;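 further: potency means the concentration at half of the fitted maximal effect; 0% = DMSO wells and -100% = cell-free medium wells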
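In this qHTS, HT-1080 cells depleted of IDH1 are exposed for 48 h at 37 °C to compound titrations. Toxicity is scored from CellTiter-Glo luminescence, with DMSO as full viability and medium alone as none.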
DT40 TDP1 CPT: growth inhibition of DT40 Tdp1-/-;hTDP1 cells with camptothecin (screen for TDP1 inhibitors); chicken DT40 Tdp1-/-;hTDP1 cells + 20 nM CPT, ATP luminescence, 48 h; AID 686979; 12% of 420,000 active; Potency, µM (doses to about 46.2 µM), without a hit: top-dose activity change, negative = growth inhibition, usual class: inhibitors; further: potency means the concentration at half of the fitted maximal effect; nearly all actives have a fitted effect of over 55% in size
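Cell growth measured by CellTiter-Glo luminescence after a minimum 48 h, 37 C compound exposure with 20 nM CPT in Tdp1-knockout DT40 cells stably expressing hTDP1, seeded 400/well; qHTS titration format.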
ELG1 DNA repair: blocks ELG1-dependent DNA repair in HEK293T cells; HEK293T ELG1-luciferase reporter, luminescence, 16 h; DNA damage induced by 5-fluorouridine; Potency, µM (titrated, usually from 46.1 µM), for the others: top-dose activity change, negative = inhibition, actives largely listed as inhibitors; 2.3% of 330,000 active; AID 504467; further: potency means the concentration at half of the fitted maximal effect; nearly all actives have a fitted effect of over 55% in size
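HEK293T cells expressing luciferase-tagged ELG1 (2,000/well) received 5-Fluorouridine plus compound or DMSO for 16 hr at 37 °C. Luciferase was read by ONE-Glo luminescence after 30 min at room temperature.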
TDP1 cell noCPT: qHTS for Inhibitors of human tyrosyl-DNA phosphodiesterase 1 (TDP1): qHTS in cells in absence of CPT; DT40 Tdp1-/- hTDP1 cells, no CPT, ATP luminescence, 48 h; Potency, µM (doses to about 46.2 µM), inactives show at the highest dose activity change, negative = growth inhibition, actives largely listed as inhibitors; 15% of 420,000 active; further: potency means the concentration at half of the fitted maximal effect; nearly all actives have a fitted effect of over 55% in size
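Camptothecin absent (DMSO only). Human TDP1-complemented DT40 knockout cells, 400 cells/well, 37 °C for minimum 48 hr; ATP measured via CellTiter-Glo, 30 min dark incubation, luminescence.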
IL1B secr inh: blocks inflammasome-driven IL-1 beta release; THP-1 LPS/ATP IL-1B secretion, AlphaLISA, 16 h; stronger effect = lower value; activity change, % at 57.5 µM; 4.7% of 360,000 active; in the data active means activity change below about -50%; inconclusive means mostly about -30% to -49%
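THP-1 cells pretreated 1 hr with compounds (up to 57.5 uM final), then stimulated with LPS (250 ng/mL final) plus ATP (1.25 mM final); secreted IL-1B measured by AlphaLISA after 16 hr, decreased signal indicating inhibition.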
Active calls of the source: *; [ ] = dose if it differs, or a comment. Unless noted, the call rests on the fitted dose curve; in most records, active means well fitted curve in the direction sought with a large enough effect; inconclusive means small, poorly fitted or top-dose-only effect, or another doubt; inactive means no such curve, though single readings can be large; an effect the other way counts as inactive or inconclusive. Unless noted, on the % scale 0 is the no-effect control and ±100 the full control effect.

How did Cc1ccc(C(=O)NC(=C(Cl)Cl)S(=O)(=O)c2ccc(Cl)cc2)cc1 do in these assays?
HT1080-NT tox: inconclusive; HT1080 IDH1KD tx: inconclusive; DT40 TDP1 CPT: inconclusive; ELG1 DNA repair: 0%; TDP1 cell noCPT: 18µM*; IL1B secr inh: -64*

How did O=C(CSc1nnc(-c2ccccc2)n1-c1ccccc1)c1ccc[nH]1 do in these assays?
HT1080-NT tox: 7%; HT1080 IDH1KD tx: 6%; DT40 TDP1 CPT: inconclusive; ELG1 DNA repair: -3%; TDP1 cell noCPT: inconclusive; IL1B secr inh: 0

How did COCCn1c(=O)c(-c2ccc(OC)cc2)nc2cnc(Oc3ccc(OC)cc3)nc21 do in these assays?
DT40 TDP1 CPT: 11%; TDP1 cell noCPT: 12%

How did S=C(NN=C1CCCCCC1)Nc1ccc(Cl)cc1 do in these assays?
HT1080-NT tox: inconclusive; HT1080 IDH1KD tx: 10%[9.24 µM]; DT40 TDP1 CPT: 29µM*; ELG1 DNA repair: 19%; TDP1 cell noCPT: 29µM*; IL1B secr inh: 1

Results for O=C(NCC1CCCO1)C(=O)N/N=C\c1ccc2c(c1)OCO2 (centres undefined) ?
HT1080-NT tox: -1%; HT1080 IDH1KD tx: -2%; DT40 TDP1 CPT: -8%; ELG1 DNA repair: -2%; TDP1 cell noCPT: 12%; IL1B secr inh: -13

What do the screens show for `CN(CCOc1ccc(Br)cc1)CC(O)COc1ccc(C#N)cc1` (centres undefined)?
HT1080-NT tox: 21µM*; HT1080 IDH1KD tx: inconclusive; DT40 TDP1 CPT: inconclusive; ELG1 DNA repair: inconclusive; TDP1 cell noCPT: 4.1µM*; IL1B secr inh: -87*

How did C[N+](C)(C)CC(O)CC(=O)[O-] (centres undefined) do in these assays?
DT40 TDP1 CPT: -22%; TDP1 cell noCPT: -11%

Results for O=C(c1ccc(Cl)c(Cl)c1)N1CCN(c2ccccn2)CC1 ?
HT1080-NT tox: 1%; HT1080 IDH1KD tx: -1%; DT40 TDP1 CPT: 7%; ELG1 DNA repair: -23%; TDP1 cell noCPT: -18%; IL1B secr inh: -21

How did Cc1cc(C)n(-c2ccc(C(=O)Nc3ccc(N4CCOCC4)cc3)cc2)n1 do in these assays?
HT1080-NT tox: 14%; HT1080 IDH1KD tx: 12%; DT40 TDP1 CPT: 3%; ELG1 DNA repair: inconclusive; TDP1 cell noCPT: -3%; IL1B secr inh: -18

Results for CCN1CCN(C(=O)C2COc3ccccc3O2)CC1 (centres undefined) ?
HT1080-NT tox: 0%; HT1080 IDH1KD tx: -2%; DT40 TDP1 CPT: 0%; ELG1 DNA repair: 2%; TDP1 cell noCPT: 18%; IL1B secr inh: 18

How did CCN(CC)S(=O)(=O)c1ccc(NC(=O)c2c(C)oc3ncnc(N4CCCCC4)c23)cc1 do in these assays?
DT40 TDP1 CPT: 21µM*; TDP1 cell noCPT: 15µM*

How did CCOc1cc(N2CCOCC2)c(OCC)cc1NC(=O)c1ccc(S(=O)(=O)N2CC(C)OC(C)C2)cc1 (centres undefined) do in these assays?
HT1080-NT tox: 6%; HT1080 IDH1KD tx: 8%; DT40 TDP1 CPT: inconclusive; TDP1 cell noCPT: inconclusive; IL1B secr inh: 13

How did Cc1cc2nc(-c3cccc(Cl)c3)c(Cc3ccsc3)n2c(C)c1Br do in these assays?
HT1080-NT tox: -16%; HT1080 IDH1KD tx: -18%; DT40 TDP1 CPT: inconclusive; TDP1 cell noCPT: inconclusive; IL1B secr inh: 26

What do the screens show for `Cc1nn(-c2ccccc2)c(Cl)c1CN(C(=O)CCl)c1cccc2ccccc12`?
HT1080-NT tox: 4.1µM*; HT1080 IDH1KD tx: 5.2µM*; DT40 TDP1 CPT: 5.8µM*; ELG1 DNA repair: inconclusive; TDP1 cell noCPT: 6.5µM*; IL1B secr inh: -98*

How did CCN(CC)C(=O)Cn1cc(C(=O)C(=O)N2CCN(c3ccc([N+](=O)[O-])cc3)CC2)c2ccccc21 do in these assays?
HT1080-NT tox: 0%; HT1080 IDH1KD tx: -13%; DT40 TDP1 CPT: 6.5µM*; ELG1 DNA repair: -12%; TDP1 cell noCPT: 7.3µM*; IL1B secr inh: inconclusive

What do the screens show for `COC(=O)CCCOc1ccc(Cl)cc1Cl`?
DT40 TDP1 CPT: 14%; TDP1 cell noCPT: 4%

What do the screens show for `c1cncc(CNCc2ccco2)c1`?
HT1080-NT tox: 18%; HT1080 IDH1KD tx: 15%; DT40 TDP1 CPT: -8%; ELG1 DNA repair: 2%; TDP1 cell noCPT: 4%; IL1B secr inh: 18

How did COc1cccc(CNC(=O)CCCCCNC(=O)N2CCn3c2nc2ccccc23)c1 do in these assays?
HT1080-NT tox: 5%; HT1080 IDH1KD tx: 17%; DT40 TDP1 CPT: 16µM*; ELG1 DNA repair: -9%; TDP1 cell noCPT: -28%; IL1B secr inh: 10

What do the screens show for `CCCn1c(/C=N/Nc2nc3ccccc3[nH]2)nc2ccccc21`?
HT1080-NT tox: inconclusive; HT1080 IDH1KD tx: inconclusive; DT40 TDP1 CPT: inconclusive; ELG1 DNA repair: inconclusive; TDP1 cell noCPT: inconclusive; IL1B secr inh: -52*

Results for C=CCc1c(C)nc(C)nc1N/N=C/c1ccccc1 ?
HT1080-NT tox: 0%; HT1080 IDH1KD tx: 6%; DT40 TDP1 CPT: inconclusive; ELG1 DNA repair: -11%; TDP1 cell noCPT: inconclusive; IL1B secr inh: 25

Results for COc1ccc2c(COC(=O)c3n[nH]c4ccccc34)cc(=O)oc2c1 ?
HT1080-NT tox: 7%; HT1080 IDH1KD tx: 15%[9.24 µM]; DT40 TDP1 CPT: inconclusive; ELG1 DNA repair: inconclusive; TDP1 cell noCPT: 21µM*; IL1B secr inh: 0

What do the screens show for `CC(C)NC(=O)C1CCN(C(=O)N2CCOc3ccc(Cl)cc32)CC1`?
DT40 TDP1 CPT: -28%; TDP1 cell noCPT: inconclusive

What do the screens show for `O=C(c1ccc(Cl)c(S(=O)(=O)N2CCCC2)c1)N1CCN(c2ccc(F)cc2)CC1`?
HT1080-NT tox: -19%; HT1080 IDH1KD tx: -3%; DT40 TDP1 CPT: inconclusive; ELG1 DNA repair: 21µM*; TDP1 cell noCPT: 13µM*; IL1B secr inh: -24

Results for Cc1cc(NCc2ccccc2)c2ccccc2n1 ?
HT1080-NT tox: -15%; HT1080 IDH1KD tx: -21%; DT40 TDP1 CPT: 21µM*; ELG1 DNA repair: inconclusive; TDP1 cell noCPT: 21µM*; IL1B secr inh: inconclusive

Source: PubChem BioAssay
